Where a name gives a salt, the structure may show the parent alone. ± gives the standard deviation of the averaged measurements.
What was measured:
Experiment in all cases: growth (OD600 after 10 h); higher = more growth (less inhibition)
[1] = system: E. coli TESEC Alr+ wild-type control; conditions: compound 0.1 mM; raw OD600 reference: median of DMSO wells 0.241, cell-free background 0.041
Experimental: (§1)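 TESEC Mtb Alr E. coli, or the Alr+ wild-type control, in 384-well plates with Prestwick library compounds at 0.1 mM and 1% DMSO, across arabinose induction levels of 1E3 to 1E7 nM. Growth is read as OD600 after 10 h at 37 °C in triplicate biological replicates.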

[2] = system: E. coli TESEC Mtb Alr; conditions: compound 0.1 mM
Experimental: as §1

[3] = system: E. coli TESEC Mtb Asd; conditions: compound 0.1 mM
Experimental: (§2)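 TESEC E. coli strains in which the native enzyme is deleted and replaced by arabinose-inducible Mtb Asd, DapB, CysH or TrpD, each grown in its selective medium. Strains were screened against the Prestwick library at 0.1 mM and 1% DMSO in 384-well format at low and high arabinose induction. Growth is read as OD600 after 10 h in triplicate.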

[4] = system: E. coli TESEC Mtb DapB; conditions: compound 0.1 mM
Experimental: as §2

[5] = system: E. coli TESEC Mtb Alr; conditions: compound 0.1 mM; remark: listed apart in the source
Experimental: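 TESEC Mtb Alr E. coli (ΔaraC ΔtolC ΔentC Δalr ΔdadX, arabinose-inducible Mtb Alr) or the Alr+ wild-type control strain, grown in defined M9-fructose medium without D-alanine in 96-well plates with Prestwick library compounds at 0.1 mM and 1% DMSO. Low Alr induction is 0.1 µM arabinose and high induction is 10 mM arabinose.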

[6] = arabinose 1000 nM, raw OD600 reference: median of DMSO wells 0.294, cell-free background 0.041
[7] = arabinose 10000 nM, raw OD600 reference: median of DMSO wells 0.264, cell-free background 0.041
[8] = arabinose 100000 nM, raw OD600 reference: median of DMSO wells 0.201, cell-free background 0.041
[9] = arabinose 1000000 nM, raw OD600 reference: median of DMSO wells 0.193, cell-free background 0.041
[10] = arabinose 10000000 nM, raw OD600 reference: median of DMSO wells 0.146, cell-free background 0.041
[11] = arabinose induction (level): High, raw OD600 reference: median of DMSO wells 0.331, cell-free background 0.041
[12] = arabinose induction (level): Low, raw OD600 reference: median of DMSO wells 0.417, cell-free background 0.041
[13] = arabinose induction (level): High, raw OD600 reference: median of DMSO wells […], cell-free background 0.041
[14] = arabinose induction (level): Low, raw OD600 reference: median of DMSO wells 0.227, cell-free background 0.041
[15] = arabinose 100 nM, raw OD600 reference: median of DMSO wells 0.413, cell-free background 0.052
[16] = arabinose 10000000 nM, raw OD600 reference: median of DMSO wells […], cell-free background 0.052

SMILES | growth [1] | growth [2, 6] | growth [2, 7] | growth [2, 8] | growth [2, 9] | growth [2, 10] | growth [3, 11] | growth [3, 12] | growth [4, 13] | growth [4, 14] | growth [5, 15] | growth [5, 16]
Cc1cc2cc3c(C)cc(=O)oc3c(C)c2o1 [Trioxsalen] | 0.253 ± 0.0068 | 0.312 ± 0.0079 | 0.258 ± 0.008 | 0.192 ± 0.0079 | 0.161 ± 0.0053 | 0.1653 ± 0.0007 | 0.454 ± 0.015 | 0.423 ± 0.0095 | 0.231 ± 0.032 | 0.237 ± 0.012 | 0.4096 ± 0.0037 | 0.324 ± 0.024
COCCc1ccc(OCC(O)CNC(C)C)cc1 (racemic) [Metoprolol-(+,-) (+)-tartrate salt] | 0.225 ± 0.0047 | 0.306 ± 0.018 | 0.266 ± 0.014 | 0.203 ± 0.013 | 0.199 ± 0.0081 | 0.141 ± 0.0035 | 0.311 ± 0.028 | 0.466 ± 0.038 | 0.214 ± 0.031 | 0.236 ± 0.0073 | 0.399 ± 0.008 | 0.3498 ± 0.0028
OCc1cc(C(O)CNCCCCCCOCCCCc2ccccc2)ccc1O (configuration not stated) [Salmeterol] | 0.166 ± 0.0032 | 0.181 ± 0.012 | 0.159 ± 0.0031 | 0.171 ± 0.0065 | 0.0641 ± 0.0012 | 0.151 ± 0.0035 | 0.176 ± 0.01 | 0.202 ± 0.049 | 0.208 ± 0.017 | 0.214 ± 0.017 | 0.349 ± 0.0092 | 0.201 ± 0.033
CN(C)CCCN1c2ccccc2CCc2ccc(Cl)cc21 [Clomipramine hydrochloride] | 0.04137 ± 0.00021 | 0.03983 ± 0.00015 | 0.03953 ± 0.00025 | 0.0451 ± 0.0062 | 0.04 ± 0.00035 | 0.0473 ± 0.0044 | 0.0467 ± 0.00076 | 0.0482 ± 0.0034 | 0.0466 ± 0.00055 | 0.0467 ± 0.00083 | 0.4115 ± 0.0024 | 0.193 ± 0.066
Nc1nc(N)nc(-c2cc(Cl)ccc2Cl)n1 [Irsogladine maleate] | 0.238 ± 0.0051 | 0.298 ± 0.013 | 0.2393 ± 0.0018 | 0.207 ± 0.011 | 0.173 ± 0.0041 | 0.143 ± 0.0066 | 0.297 ± 0.072 | 0.406 ± 0.025 | 0.197 ± 0.019 | 0.211 ± 0.017 | 0.402 ± 0.0076 | 0.357 ± 0.0079
O=C1CN(/N=C/c2ccc([N+](=O)[O-])o2)C(=O)N1 [Nitrofurantoin] | 0.0453 ± 0.00076 | 0.181 ± 0.0058 | 0.0822 ± 0.0037 | 0.04437 ± 0.00021 | 0.0737 ± 0.0054 | 0.0451 ± 0.00093 | 0.196 ± 0.034 | 0.341 ± 0.038 | 0.172 ± 0.009 | 0.218 ± 0.034 | 0.0546 ± 0.0087 | 0.055 ± 0.0017
CCN(CC)CCOc1ccc(C(=C(Cl)c2ccccc2)c2ccccc2)cc1 [Clomiphene citrate (Z,E)] | 0.0417 ± 0.00081 | 0.04167 ± 0.00032 | 0.04553 ± 0.00029 | 0.0433 ± 0.0019 | 0.0493 ± 0.00052 | 0.0428 ± 0.00085 | 0.0496 ± 0.0019 | 0.0482 ± 0.00099 | 0.04853 ± 0.00015 | 0.0475 ± 0.00049 | 0.0696 ± 0.034 | 0.0856 ± 0.015
Cc1ncc([N+](=O)[O-])n1CC(C)O (configuration not stated) [Secnidazole] | 0.2401 ± 0.001 | 0.304 ± 0.012 | 0.272 ± 0.015 | 0.201 ± 0.0071 | 0.188 ± 0.0085 | 0.137 ± 0.0015 | 0.369 ± 0.026 | 0.466 ± 0.031 | 0.2001 ± 0.001 | 0.216 ± 0.024 | 0.4049 ± 0.0029 | 0.327 ± 0.0064
C=CCN1CCCC1CNC(=O)c1cc2nn[nH]c2cc1OC (configuration not stated) [Alizapride HCl] | 0.234 ± 0.0057 | 0.277 ± 0.0082 | 0.271 ± 0.01 | 0.218 ± 0.025 | 0.191 ± 0.0082 | 0.143 ± 0.0052 | 0.299 ± 0.032 | 0.373 ± 0.05 | 0.217 ± 0.022 | 0.201 ± 0.017 | 0.406 ± 0.011 | 0.336 ± 0.011
CNCC(O)c1ccc(O)c(O)c1 (configuration not stated) [Racepinephrine HCl] | 0.243 ± 0.0062 | 0.302 ± 0.0045 | 0.291 ± 0.0096 | 0.199 ± 0.0083 | 0.186 ± 0.0042 | 0.155 ± 0.0036 | 0.27 ± 0.052 | 0.44 ± 0.018 | 0.193 ± 0.0072 | 0.273 ± 0.06 | 0.4177 ± 0.0019 | 0.288 ± 0.015
CN(C)CCOC(c1ccccc1)c1ccccc1 [Diphenhydramine hydrochloride] | 0.2284 ± 0.002 | 0.296 ± 0.008 | 0.238 ± 0.0071 | 0.187 ± 0.013 | 0.151 ± 0.0087 | 0.148 ± 0.0063 | 0.194 ± 0.016 | 0.435 ± 0.016 | 0.195 ± 0.021 | 0.24 ± 0.051 | 0.408 ± 0.0097 | 0.307 ± 0.029
NC(=O)OCC(O)COc1ccc(Cl)cc1 (configuration not stated) [Chlorphensin carbamate] | 0.251 ± 0.011 | 0.287 ± 0.016 | 0.2846 ± 0.0028 | 0.245 ± 0.022 | 0.2014 ± 0.002 | 0.162 ± 0.0045 | 0.364 ± 0.046 | 0.379 ± 0.024 | 0.214 ± 0.014 | 0.279 ± 0.041 | 0.416 ± 0.019 | 0.366 ± 0.023
CC[C@@]1(O)C(=O)OCc2c1cc1n(c2=O)Cc2cc3c(CN(C)C)c(O)ccc3nc2-1 [Topotecan] | 0.235 ± 0.0064 | 0.271 ± 0.01 | 0.271 ± 0.0034 | 0.345 ± 0.039 | 0.127 ± 0.0043 | 0.183 ± 0.015 | 0.214 ± 0.029 | 0.317 ± 0.044 | 0.202 ± 0.067 | 0.178 ± 0.014 | 0.393 ± 0.0043 | 0.269 ± 0.0042
Cn1cnc([N+](=O)[O-])c1Sc1ncnc2[nH]cnc12 [Azathioprine] | 0.126 ± 0.017 | 0.0771 ± 0.0059 | 0.0744 ± 0.0045 | 0.0829 ± 0.005 | 0.0691 ± 0.0013 | 0.0849 ± 0.0021 | 0.347 ± 0.045 | 0.261 ± 0.043 | 0.202 ± 0.016 | 0.226 ± 0.019 | 0.312 ± 0.029 | 0.175 ± 0.0061
CC(C)(C)NC[C@H](O)COc1ccccc1C1CCCC1 [Penbutolol sulfate] | 0.211 ± 0.0068 | 0.225 ± 0.0034 | 0.321 ± 0.0081 | 0.162 ± 0.011 | 0.128 ± 0.0083 | 0.142 ± 0.013 | 0.205 ± 0.028 | 0.295 ± 0.038 | 0.184 ± 0.013 | 0.207 ± 0.015 | 0.412 ± 0.0049 | 0.261 ± 0.047
NC(=O)C(c1ccccc1)(c1ccccc1)[C@@H]1CCN(CCc2ccc3c(c2)CCO3)C1 [Darifenacin hydrobromide] | 0.163 ± 0.011 | 0.216 ± 0.0036 | 0.292 ± 0.0043 | 0.16 ± 0.02 | 0.0999 ± 0.0027 | 0.146 ± 0.011 | 0.156 ± 0.033 | 0.276 ± 0.01 | 0.186 ± 0.0081 | 0.205 ± 0.015 | 0.411 ± 0.0056 | 0.272 ± 0.016

Source: the supplement of paper PMC9262897, “Low-cost anti-mycobacterial drug discovery using engineered E. coli” (Nature Communications, 2022)
